In PubChem BioAssay AID1259418 (Broad Institute, 2018):
About 840 (25%) of roughly 3,400 compounds were called active. Another 11% or so got no clear call; they are omitted.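 How the source made its calls: active means fitted half-maximal concentration of signal decrease at or below twice the sample's top tested concentration; inconclusive means flat curve between -70 and -30 percent, or poor fit; inactive means flat within 30 percent, signal rise, or potency above limit.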 The list is a sample of the results. Entries with a potency or affinity are not part of this list.

experiment: T. gondii growth inhibition with IFN-gamma, dose response, cell-based, ME49Luc, HeLa, luciferase, 72 h (AID 1259418); conditions: T. gondii ME49Luc in IFN-y HeLa, active compounds read low, -100% = high-dose IFN-γ control wells; at 19.5 µM unless noted

Compound	max activity
COc1cccc(CC(=O)N2CCC3(CC2)Nc2cc(OC)ccc2-n2cccc23)c1	12.8% [at 0.35 µM] (inactive)
COc1ccc(CCNc2nc(SCc3cc(=O)n4cc(Cl)ccc4n3)nc3ccccc23)cc1OC	12.8% (inactive)
CN1C[C@H]2CN(Cc3ccc4c(c3)OCO4)CCC[C@@]2(C(=O)O)C1	12.4% (inactive)
Cc1ccc(Cn2c(CN3CCC(C(=O)NCc4cccnc4)CC3)cc3ccccc32)cc1	16.6% [at 2.6 µM] (inactive)
COc1cccc(C(=O)N2CCC3(CC2)Nc2ccc(Cl)cc2-n2cccc23)c1	7.04% [at 10 µM] (inactive)
Cc1cccc(OCC(=O)N2CCC(C(=O)NCCc3csc(-c4ccccc4)n3)CC2)c1	9.91% (inactive)
CCc1cnc(N2CCc3cc(C(=O)NCC4CC4)c(N(C)C)nc3CC2)nc1	-14.2% [at 2.6 µM] (inactive)
CN(C)C(=O)c1cc2c(nc1NCC1CC1)CCN(Cc1ccccn1)CC2	32.5% (inactive)
COc1ccc(C(=O)N2CCC3(CC2)Nc2ccc(Cl)cc2-n2cccc23)cc1OC	9.68% [at 0.68 µM] (inactive)
O=C(Nc1ccc(-c2nc(-c3ccccc3)co2)cc1)C1CCCCC1	11.6% [at 10 µM] (inactive)
CCc1ccc(-c2noc(-c3nnn(Cc4nc(-c5ccccc5OC)oc4C)c3C)n2)cc1	11.7% [at 1.35 µM] (inactive)
Cc1cccc(OCC(=O)N2CCC[C@@H]2C(=O)NCCc2csc(-c3ccccc3)n2)c1	9.84% [at 2.6 µM] (inactive)
O=C(Cc1cccnc1)N1CC(=O)N2[C@@H](CO)[C@H](c3ccc(C#CC4CCCCC4)cc3)[C@@H]2C1	14.3% [at 10 µM] (inactive)
COCC(=O)N1CC(=O)N2[C@H](CO)[C@@H](c3ccc(C#CC4CC4)cc3)[C@@H]2C1	39.9% (inactive)
COCC(=O)N1CC(=O)N2[C@H](CO)[C@H](c3ccc(C#CC4CC4)cc3)[C@@H]2C1	43.4% (inactive)
Cc1ccc(-c2noc(-c3nnn(Cc4nc(-c5ccccc5)oc4C)c3C)n2)cc1C	6.16% (inactive)
O=C(Cc1cccs1)N1CCC2(CC1)Nc1cc(F)ccc1-n1cccc12	7.4% [at 2.6 µM] (inactive)
Cc1cccc(S(=O)(=O)N2CCC(C(=O)NCCc3csc(C)n3)CC2)c1	-8.91% (inactive)
COc1ccccc1-c1nc(Cn2nnc(-c3nc(-c4cccc(OC)c4OC)no3)c2C)c(C)o1	-11.2% (inactive)
Cc1ccc(-c2noc(-c3nnn(Cc4nc(-c5ccccc5)oc4C)c3C)n2)cc1	8.04% (inactive)
O=C(Nc1ccc(-c2nc(-c3ccccc3)co2)cc1)Nc1ccc(F)c(Cl)c1	15.9% (inactive)
CC(C)CNC(=O)C1Cn2ccnc2C2(CCN(c3ncccn3)CC2)O1 (stereo unspecified)	47.8% (inactive)
Cc1cccc(-c2nc(Cn3nnc(-c4nc(-c5cccc(Br)c5)no4)c3C)c(C)o2)c1	7% [at 0.68 µM] (inactive)
COCCNC1=NCCNC12CCN(S(=O)(=O)c1ccc(C(C)C)cc1)CC2	-6.8% [at 1.35 µM] (inactive)
CC(C)c1ccc(S(=O)(=O)N2CCC3(CC2)NCCN=C3NCc2ccc(F)cc2)cc1	-13.4% [at 10 µM] (inactive)
COc1ccccc1CCC(=O)Nc1ccc2c(c1)CCC(=O)N2C	-10.7% [at 0.16 µM] (inactive)

Compound	max activity
O=C1CCc2cc(NC(=O)c3cncc(Br)c3)ccc2N1	4.53% [at 0.68 µM] (inactive)
Cc1cccc(NC(=O)Nc2ccc(-c3nc(-c4cc(C)ccc4C)co3)cc2)c1	6.67% (inactive)
CC(C)CC#Cc1ccc([C@@H]2[C@H]3CN(C(=O)Nc4cc(F)ccc4F)CC(=O)N3[C@H]2CO)cc1	2.95% [at 0.16 µM] (inactive)
Cc1oc(-c2ccccc2)nc1Cn1nnc(-c2nc(-c3cccc(C(F)(F)F)c3)no2)c1C	-10.4% [at 0.35 µM] (inactive)
CCC(C(=O)N1CCC2(CC1)Nc1cc(OC)ccc1-n1cccc12)c1ccccc1 (stereo unspecified)	9.09% [at 0.35 µM] (inactive)
O=C(CCC1N=C2c3ccccc3N=C(SCc3cccc(F)c3)N2C1=O)NCCc1ccccc1 (stereo unspecified)	28.7% (inactive)
CCOC(=O)CSC1=Nc2ccccc2C2=NC(CCC(=O)NCCc3ccccc3)C(=O)N12 (stereo unspecified)	12.5% (inactive)
O=C(CC1N=C2c3ccccc3N=C(SCc3cccc(F)c3)N2C1=O)NCc1ccc(F)cc1 (stereo unspecified)	31.4% [at 2.6 µM] (inactive)
O=C(CC1N=C2c3ccccc3N=C(SCc3ccc(F)cc3)N2C1=O)NCc1ccccc1 (stereo unspecified)	12.9% [at 10 µM] (inactive)
COc1ccccc1CNC(=O)CCC1N=C2c3ccccc3N=C(SCc3ccc(C)cc3)N2C1=O (stereo unspecified)	16.9% [at 0.16 µM] (inactive)
N#CCSC1=Nc2ccccc2C2=NC(CCC(=O)NCCc3ccccc3)C(=O)N12 (stereo unspecified)	23.8% [at 0.16 µM] (inactive)
CN(C)Cc1noc2c1CN(Cc1nccn1C)CC2	50.1% (inactive)
COc1cc(NC(=O)CN2CCC3(CC2)N=C(c2cccc(C)c2)C(=O)N3)cc(OC)c1	-9.06% [at 2.6 µM] (inactive)
Cc1ccc(-c2nc(Cn3nnc(-c4nc(-c5ccc6c(c5)OCO6)no4)c3C)c(C)o2)cc1	17.5% [at 0.68 µM] (inactive)
COc1cc(OC)cc(C(=O)N2CCC3(CC2)Nc2ccc(Cl)cc2-n2cccc23)c1	-6.3% [at 5 µM] (inactive)
COc1ccccc1N1CCN(c2nc(-c3ccc(Cl)cc3)nc3ccccc23)CC1	8.55% [at 5 µM] (inactive)
Cc1noc(C)c1C1CCCN1C(=O)Cn1nc(C(F)(F)F)cc1C (stereo unspecified)	-9.96% [at 0.35 µM] (inactive)
COc1ccc(-c2nc(N3CCN(Cc4ccccc4)CC3)c3ccccc3n2)cc1	20.1% (inactive)
COc1ccc(-c2nc(N3CCCCCC3)c3ccccc3n2)cc1	11.2% [at 0.16 µM] (inactive)
COc1ccc(-c2nc(N3CCC(N4CCCCC4)CC3)c3ccccc3n2)cc1	-13.2% [at 10 µM] (inactive)
COc1ccc(-c2nc(N3CCCCC3)c3ccccc3n2)cc1	24.4% (inactive)
COc1ccc(-c2nc(N3CCN(c4ccccc4)CC3)c3ccccc3n2)cc1	18.5% (inactive)
COc1ccc(-c2nc(N3CCCC3)c3ccccc3n2)cc1	-15.5% [at 2.6 µM] (inactive)
COc1ccc(-c2nc(N3CCN(c4ccc(OC)cc4)CC3)c3ccccc3n2)cc1	51.6% (inactive)
Clc1ccc(-c2nc(N3CCC4(CC3)OCCO4)c3ccccc3n2)cc1	-8.6% [at 10 µM] (inactive)
